From the supplement of paper PMC9694430

Key:
Experiment in all cases: thermal shift delta Tm vs DMSO control; higher = stronger stabilization (binding)
Conditions in all cases: 12.5 µM; protein concentration 2 µM
[1] = tested on: LOC_OS01G01410-cb001
Method in brief: (§1)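 Rice kinase domain constructs were expressed in E. coli, purified, and tested by differential scanning fluorimetry with compound added in DMSO. Each well of a 96-well plate held 19.5 μl of 2 μM kinase in 100 mM potassium phosphate pH 7.5, 150 mM NaCl, 10% glycerol and 5 × SYPRO Orange, and fluorescence was read from 25°C to 95°C at 0.05°C/s. The melting temperature shift is the mean of triplicates, taken against protein with DMSO alone after Boltzmann fitting.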

[2] = tested on: LOC_OS01G02750-cb003
Method in brief: as §1

[3] = tested on: LOC_OS01G10900-cb004
Method in brief: as §1

[4] = tested on: LOC_OS01G13800-cb001
Method in brief: as §1

[5] = tested on: LOC_OS01G14860-cb001
Method in brief: as §1

[6] = tested on: LOC_OS01G21960-cb002
Method in brief: as §1

[7] = tested on: LOC_OS01G39600-cb002
Method in brief: as §1

[8] = tested on: LOC_OS01G48390-cb002
Method in brief: as §1

[9] = tested on: LOC_OS01G51400-cb002
Method in brief: as §1

[10] = tested on: T1, LOC_OS01G52050-cb004
T1 sequence (whole entry): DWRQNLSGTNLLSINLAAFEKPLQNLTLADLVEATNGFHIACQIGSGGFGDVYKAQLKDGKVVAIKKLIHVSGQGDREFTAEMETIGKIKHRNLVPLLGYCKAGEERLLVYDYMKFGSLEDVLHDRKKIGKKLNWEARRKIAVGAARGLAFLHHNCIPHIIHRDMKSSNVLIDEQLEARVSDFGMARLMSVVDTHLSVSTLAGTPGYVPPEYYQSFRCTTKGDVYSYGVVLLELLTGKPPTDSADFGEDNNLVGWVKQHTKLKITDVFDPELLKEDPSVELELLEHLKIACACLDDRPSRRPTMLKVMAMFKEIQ
Method in brief: as §1

[11] = tested on: LOC_OS01G57100-cb003
Method in brief: as §1

[12] = tested on: LOC_OS01G60330-cb001
Method in brief: as §1

[13] = tested on: LOC_OS01G60700-cb002
Method in brief: as §1

[14] = tested on: LOC_OS01G63280-cb003
Method in brief: as §1

[15] = tested on: LOC_OS01G67340-cb003
Method in brief: as §1

[16] = tested on: LOC_OS01G70970-cb002
Method in brief: as §1

[17] = tested on: LOC_OS02G07810-cb001
Method in brief: as §1

[18] = tested on: LOC_OS02G08530-cb003
Method in brief: as §1

[19] = tested on: LOC_OS02G14120-cb001
Method in brief: as §1

[20] = tested on: LOC_OS02G17970-cb001
Method in brief: as §1

SMILES	thermal shift delta Tm [1]	thermal shift delta Tm [2]	thermal shift delta Tm [3]	thermal shift delta Tm [4]	thermal shift delta Tm [5]	thermal shift delta Tm [6]	thermal shift delta Tm [7]	thermal shift delta Tm [8]	thermal shift delta Tm [9]	thermal shift delta Tm [10]	thermal shift delta Tm [11]	thermal shift delta Tm [12]	thermal shift delta Tm [13]	thermal shift delta Tm [14]	thermal shift delta Tm [15]	thermal shift delta Tm [16]	thermal shift delta Tm [17]	thermal shift delta Tm [18]	thermal shift delta Tm [19]	thermal shift delta Tm [20]
C=CC(=O)Nc1cccc(Nc2nc(Nc3ccc(OCCOC)cc3)ncc2F)c1	3.05 °C	0.97 °C	1.01 °C	-0.85 °C	3.77 °C	2.29 °C	-1.51 °C	1.44 °C	0.59 °C	3.59 °C	1.56 °C	8.86 °C	1.84 °C	0.22 °C	0.42 °C	1.81 °C	0.8 °C	3.49 °C	9.32 °C	0.13 °C
CCN(CC)CCCC(C)Nc1nc(C)cc(Nc2ccc3nc(C)cc(N)c3c2)n1 (stereo not given)	1.12 °C	1.02 °C	-0.35 °C	-0.26 °C	0.18 °C	0.15 °C	0.28 °C	1.07 °C	0.05 °C	0.12 °C	1.43 °C	0.65 °C	0.91 °C	0.28 °C	0.08 °C	0.16 °C	-0.06 °C	0.57 °C	0.93 °C	0.8 °C
FC(F)c1nc2ccccc2n1-c1nc(N2CCOCC2)nc(N2CCOCC2)n1	0.85 °C	0.92 °C	0.18 °C	0.89 °C	-0.06 °C	0.23 °C	0.94 °C	0.8 °C	0.35 °C	0.72 °C	0.81 °C	1.34 °C	1.13 °C	0.27 °C	-0.18 °C	0.47 °C	0.59 °C	0.83 °C	0.41 °C	0.88 °C
Nc1[nH]nc2nnc(-c3c(-c4ccccc4)nn4ccccc34)cc12	0.52 °C	0.34 °C	0.36 °C	0.24 °C	1.87 °C	0.45 °C	-0.05 °C	0.56 °C	0.19 °C	0.56 °C	1.13 °C	1.24 °C	0.92 °C	0.4 °C	0.72 °C	0.68 °C	-0.25 °C	2.11 °C	0.36 °C	0.87 °C
C=CC(=O)Nc1cc(Nc2nccc(-c3c[nH]c4ccccc34)n2)c(OC)cc1N(C)CCN(C)C	0.92 °C	0.98 °C	0.33 °C	0.08 °C	0.37 °C	0.6 °C	0.12 °C	0.83 °C	0.34 °C	0.96 °C	1.63 °C	0.87 °C	1.61 °C	0.65 °C	0.79 °C	0.59 °C	0.87 °C	5.01 °C	4.93 °C	1.65 °C
CCCNC(=O)Nc1ccc(Oc2ncnc3cc(OC)c(OC)cc23)cc1Cl	0.04 °C	0.33 °C	-0.21 °C	-0.35 °C	-0.27 °C	0.37 °C	0.76 °C	0.53 °C	-0.13 °C	1.02 °C	0.3 °C	0.97 °C	-0.2 °C	0.14 °C	-0.13 °C	-0.25 °C	0.93 °C	1.15 °C	-0.1 °C	0.04 °C
CNC(=O)Nc1ccc(-c2nc(N3CC4CCC(C3)O4)c3cnn(C4CCC5(CC4)OCCO5)c3n2)cc1	0.49 °C	1.08 °C	0.69 °C	0.32 °C	0.37 °C	1.21 °C	-0.16 °C	0.79 °C	0.4 °C	0.38 °C	2.76 °C	1.5 °C	0.99 °C	0.45 °C	0.98 °C	0.28 °C	1.7 °C	1.49 °C	1.03 °C	0.84 °C
Cc1cc(Nc2cc(N)ncn2)c(=O)n2c1C(=O)NC21CCCCC1	0.09 °C	0.56 °C	3.66 °C	-0.03 °C	1.91 °C	0.49 °C	-0.58 °C	-0.04 °C	0.24 °C	-0.14 °C	1.68 °C	0.51 °C	-0.25 °C	-0.02 °C	0.19 °C	0.38 °C	-1.2 °C	0.72 °C	2.1 °C	-0.32 °C
CONC(=O)c1ccccc1Nc1cc(Nc2cc(C)nn2C(C)C)ncc1Cl	0.19 °C	1.48 °C	0.57 °C	-0.17 °C	0.66 °C	0.75 °C	4.21 °C	1.49 °C	0.4 °C	3.96 °C	0.63 °C	0.07 °C	0.19 °C	0.5 °C	0.98 °C	1.15 °C	-0.17 °C	1.79 °C	3.22 °C	0.4 °C
Cc1ccc2nc(NCCN)c3ncc(C)n3c2c1	0.42 °C	0.41 °C	1.16 °C	0.4 °C	0.19 °C	0.57 °C	-0.24 °C	1.79 °C	0.09 °C	0.5 °C	0.95 °C	0.28 °C	0.64 °C	0.27 °C	0.55 °C	0.33 °C	0.4 °C	0.92 °C	0.86 °C	0.51 °C
COc1cc(OC)cc(N(CCNC(C)C)c2ccc3ncc(-c4cnn(C)c4)nc3c2)c1	0.55 °C	1.27 °C	0.16 °C	0.03 °C	0.57 °C	0.2 °C	1.11 °C	2.48 °C	0.26 °C	2.05 °C	1.85 °C	0.09 °C	0.12 °C	0.43 °C	0.07 °C	0.6 °C	-0.54 °C	0.61 °C	2.34 °C	-0.45 °C
CC(=O)Nc1cccc(-n2c(=O)n(C3CC3)c(=O)c3c(Nc4ccc(I)cc4F)n(C)c(=O)c(C)c32)c1	0.31 °C	1.28 °C	0.15 °C	0.06 °C	0.12 °C	0.5 °C	-0.55 °C	0.45 °C	0 °C	0.63 °C	1.39 °C	0.69 °C	0.72 °C	0.03 °C	-0.14 °C	0.12 °C	0.36 °C	1.99 °C	0.02 °C	-0.07 °C
OC1CCC(Oc2cccc3cnc(Nc4ccc5nc[nH]c5c4)nc23)CC1 (stereo not given)	5.55 °C	6.21 °C	1.42 °C	0.31 °C	7.5 °C	4.16 °C	10.3 °C	5.98 °C	1.07 °C	3.63 °C	1.84 °C	13.9 °C	-0.02 °C	4.52 °C	5.84 °C	8.36 °C	-0.24 °C	4.55 °C	11.4 °C	0.06 °C
C=CC(=O)N[C@H]1CCOC[C@H]1Nc1ncc2cc(-c3c(Cl)c(OC)cc(OC)c3Cl)ccc2n1	0.19 °C	-0.27 °C	2.28 °C	-0.14 °C	0.4 °C	0.24 °C	-0.48 °C	0.49 °C	-0.01 °C	1.84 °C	2.49 °C	-0.43 °C	-0.29 °C	-0.43 °C	-0.17 °C	-0.04 °C	-1.01 °C	0.62 °C	0.55 °C	-0.41 °C
Cc1ccc(-n2nc(C(C)(C)C)cc2NC(=O)Nc2ccc(OCCN3CCOCC3)c3ccccc23)cc1 [Doramapimod (BIRB 796)]	0.6 °C	0.28 °C	0.4 °C	0.47 °C	1.26 °C	0.35 °C	0.04 °C	0.73 °C	0.2 °C	1.1 °C	1.19 °C	1.27 °C	0.98 °C	1.11 °C	0.16 °C	0.56 °C	0.89 °C	0.89 °C	0.95 °C	0.9 °C
COc1ccc(/C=C/C(=O)C2(C(=O)/C=C/c3ccc(OC)c(OC)c3)CCCCC2)cc1OC	0.52 °C	0.5 °C	1.18 °C	0.16 °C	0.18 °C	0.55 °C	0.02 °C	0.51 °C	0.07 °C	0.63 °C	2.18 °C	0.27 °C	0.41 °C	0.1 °C	0.3 °C	0.31 °C	0.4 °C	1.47 °C	0.46 °C	0.38 °C
COc1nccc(-c2c(-c3ccc(F)cc3)ncn2C2CCC(O)CC2)n1 (stereo not given)	-0.16 °C	1.24 °C	-0.06 °C	0.22 °C	-0.06 °C	0.69 °C	-0.45 °C	0.16 °C	0.24 °C	0.27 °C	1.45 °C	1.05 °C	0.84 °C	0.44 °C	0.6 °C	0.09 °C	0.67 °C	0.39 °C	-0.37 °C	0.65 °C
O=C(c1cccc(Cl)c1F)N1CCN(Cc2cccc(Nc3nccs3)n2)CC1	0.64 °C	0.86 °C	0.24 °C	-0.45 °C	4.28 °C	0.14 °C	2.61 °C	1.3 °C	0.25 °C	4.36 °C	1.37 °C	0.61 °C	1.32 °C	0.37 °C	0.2 °C	0.46 °C	1.01 °C	2.51 °C	9.07 °C	-0.27 °C
CNc1nc(-c2ccc3c(N)n[nH]c3c2)cc(N2C[C@@H](C(=O)NC3CCCCC3)CC[C@H]2C)n1	-0.44 °C	0.32 °C	0.09 °C	0.25 °C	0.55 °C	1.02 °C	-5.84 °C	0.39 °C	0.44 °C	0.02 °C	2.04 °C	0.28 °C	2.12 °C	0.81 °C	-0.04 °C	0.71 °C	1.63 °C	1.27 °C	0.75 °C	1.01 °C
N#Cc1c(Oc2ccc(F)c(NC(=O)Cc3cccc(C(F)(F)F)c3)c2)ccc2nc(NC(=O)C3CC3)sc12	1 °C	2.13 °C	0.14 °C	0.81 °C	0.57 °C	1.14 °C	0.16 °C	1.04 °C	1.02 °C	0.32 °C	2.29 °C	1.23 °C	1.86 °C	0.73 °C	0.52 °C	0.34 °C	0.79 °C	0.98 °C	0.68 °C	0.88 °C
CCN1CCN(Cc2ccc(Nc3ncc(F)c(-c4cc(F)c5nc(C)n(C(C)C)c5c4)n3)nc2)CC1	1.5 °C	2.83 °C	4.97 °C	-0.66 °C	7.4 °C	3.11 °C	0.45 °C	1.47 °C	0.13 °C	1.08 °C	-0.28 °C	0.1 °C	0.59 °C	0.27 °C	0.39 °C	-0.01 °C	0.46 °C	2.49 °C	5.93 °C	0.23 °C
N#Cc1c(O)c2c(-c3ccc(-c4ccccc4O)cc3)csc2[nH]c1=O	0.93 °C	1.74 °C	0.92 °C	1.23 °C	0.8 °C	1.72 °C	0.7 °C	0.95 °C	0.44 °C	0.93 °C	3.04 °C	1.32 °C	1.46 °C	0.82 °C	0.95 °C	0.52 °C	1.91 °C	1.2 °C	0.5 °C	1.96 °C
